Test results reported in the supplement of paper PMC4840960.
± gives the standard deviation of the averaged measurements.

Each compound was assayed on E18 rat cortical neuron-glia co-culture (assay: fiber score / MBP score (myelination specific beyond OL differentiation) (ratio); higher = more myelination-specific MBP alignment). Conditions: 1 µM; treatment time: 8 days (DIV5-DIV13).
In short: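 Primary E18 rat cortical co-cultures (papain-dissociated, 20,000 cells/well on poly-d-lysine/laminin 96-well plates) received library compounds at 1 or 5 µM in myelination medium from DIV5 to DIV13. Cells were fixed in 4 % paraformaldehyde and immunostained for MBP and Olig2 with DAPI, and four 10X fields per well in duplicate wells were analysed. The read-out is fiber score (continuous MBP fiber length per Olig2+ nucleus) divided by MBP score (thresholded MBP area × intensity per Olig2+ nucleus).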

Row | Structure (SMILES) | fiber score / MBP score
1 | CN(C)CCC(c1ccc(Cl)cc1)c1ccccn1 (centres undefined) [Chlorpheniramine] | 0.721 ± 0.13
2 | OC(CCN1CCCCC1)(c1ccccc1)C1CCCCC1 (centres undefined) [Trihexyphenidyl] | 0.616
3 | CNC(=N)NCCC[C@H](N)C(=O)O | 0.684
4 | C#C[C@]1(O)CC[C@H]2[C@@H]3CCc4cc(O)ccc4[C@H]3CC[C@@]21C [Ethinyl Estradiol] | 0.608
5 | O=C(NCCO[N+](=O)[O-])c1cccnc1 [Nicorandil] | 0.852
6 | CN(C)CCOC(c1ccccc1)c1ccccc1 [Diphenhydramine] | 0.668
7 | O=C1CN(/N=C/c2ccc([N+](=O)[O-])o2)C(=O)N1 [Nitrofurantoin] | 0.819
8 | CN(C)CC/C=C1/c2ccccc2COc2ccc(CC(=O)O)cc21 [Olopatadine] | 0.791
9 | CCCC1O[C@@H]2C[C@H]3[C@@H]4CCC5=CC(=O)C=C[C@]5(C)[C@H]4[C@@H](O)C[C@]3(C)[C@]2(C(=O)CO)O1 (some centres undefined) [Budesonide] | 0.86
10 | CN(C)CCN(Cc1ccccc1)c1ccccn1 [Tripelennamine] | 0.67
11 | Nc1ccn([C@H]2CC[C@@H](CO)O2)c(=O)n1 [Zalcitabine] | 0.888
12 | CC(C)c1nc(CN(C)C(=O)N[C@H](C(=O)N[C@@H](Cc2ccccc2)C[C@H](O)[C@H](Cc2ccccc2)NC(=O)OCc2cncs2)C(C)C)cs1 [Ritonavir] | 0.549
13 | C[C@@](Cc1ccc(O)c(O)c1)(NN)C(=O)O [Carbidopa] | 0.917
14 | CCc1c(C)[nH]c2c1C(=O)C(CN1CCOCC1)CC2 (centres undefined) [Molindone] | 0.619
